This test addresses ETV1 (Homo sapiens, UniProt P50549 1-477). The test is described as follows: DAPPL (digital affinity profiling via proximity ligation, sequencing); 10 mM Tris-HCl pH 7.5, 50 mM NaCl, 1 mM DTT, 4% glycerol, room temperature, 30 min; GST-TFs on glutathione beads, 16-mer random dsDNA library, 0.1% formaldehyde crosslink after washing; high values mean tight binding. As to conditions: protein: recombinant; tags: N-terminal GST; dsDNA, one strand shown. The essentials: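 Pools were built from human transcription factors expressed in yeast as GST fusions, captured on glutathione beads and DNA-barcoded, along with a tag-only sample. Incubation with 200 nmole of a 16-mer random double-stranded DNA library lasted 30 min at room temperature in Tris/NaCl/DTT/glycerol buffer, and was followed by washing, 0.1% formaldehyde crosslinking, proximity ligation, PCR amplification and Illumina NextSeq500 sequencing. Binding signal is the quotient of each hexamer's read frequency for a factor and its frequency for the tag-only sample.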
Chain of ETV1 (P50549 whole entry, the tested form may be a part): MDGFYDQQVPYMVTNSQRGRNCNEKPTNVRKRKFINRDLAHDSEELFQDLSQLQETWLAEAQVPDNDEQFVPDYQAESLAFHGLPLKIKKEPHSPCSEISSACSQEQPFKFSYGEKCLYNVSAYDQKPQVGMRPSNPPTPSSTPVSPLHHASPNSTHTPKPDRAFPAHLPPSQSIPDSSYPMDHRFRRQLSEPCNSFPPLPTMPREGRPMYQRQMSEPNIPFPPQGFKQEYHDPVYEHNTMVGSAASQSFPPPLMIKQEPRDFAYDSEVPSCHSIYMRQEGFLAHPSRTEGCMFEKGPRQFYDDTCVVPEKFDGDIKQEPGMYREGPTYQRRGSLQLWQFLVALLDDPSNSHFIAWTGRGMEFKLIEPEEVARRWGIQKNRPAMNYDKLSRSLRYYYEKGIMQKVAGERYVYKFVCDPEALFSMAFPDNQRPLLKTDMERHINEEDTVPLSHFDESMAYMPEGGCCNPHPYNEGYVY
For CACCCT, the binding signal is 1.24 fold enrichment (6-mer frequency, TF over GST control).
The same measure for TGCGGA: 1.37 fold enrichment (6-mer frequency, TF over GST control); for CTCACC: 1.25 fold enrichment (6-mer frequency, TF over GST control); for GCCACT: 1.22 fold enrichment (6-mer frequency, TF over GST control).
The same measure for TGTCAC: 1.18 fold enrichment (6-mer frequency, TF over GST control).
For GCTACA, the binding signal was 1.13 fold enrichment (6-mer frequency, TF over GST control).
The same measure for CCACAT: 1.21 fold enrichment (6-mer frequency, TF over GST control); for CACAAC: 1.2 fold enrichment (6-mer frequency, TF over GST control).
For GGCCTC, the binding signal was 1.07 fold enrichment (6-mer frequency, TF over GST control).
On to GCTACC, for which the binding signal was 1.26 fold enrichment (6-mer frequency, TF over GST control).
ACAACC: the binding signal was 1.23 fold enrichment (6-mer frequency, TF over GST control).
With CAACAT, the binding signal is 1.13 fold enrichment (6-mer frequency, TF over GST control).
In the case of CAAACT it was 1.28 fold enrichment (6-mer frequency, TF over GST control); in that of TGCATG, 1.06 fold enrichment (6-mer frequency, TF over GST control); in that of GTCCTT, 1.13 fold enrichment (6-mer frequency, TF over GST control).
In the case of GGATGC it was 1.2 fold enrichment (6-mer frequency, TF over GST control); in that of AGCGAC, 1.12 fold enrichment (6-mer frequency, TF over GST control).
As to AACCGG, the binding signal was 1.69 fold enrichment (6-mer frequency, TF over GST control).
The same measure for ACCTGA: 1.06 fold enrichment (6-mer frequency, TF over GST control); for CCCGGC: 1.19 fold enrichment (6-mer frequency, TF over GST control).
On to CCGCCG, for which the binding signal is 1.25 fold enrichment (6-mer frequency, TF over GST control).
The same measure for CGTATC: 1.18 fold enrichment (6-mer frequency, TF over GST control); for CACACT: 1.14 fold enrichment (6-mer frequency, TF over GST control); for TGGCAG: 1.05 fold enrichment (6-mer frequency, TF over GST control).
As for GTCCTC, the binding signal was 1.25 fold enrichment (6-mer frequency, TF over GST control).
Consider GACTAC, for which the binding signal is 1.17 fold enrichment (6-mer frequency, TF over GST control).
In the case of CCAACA it was 1.04 fold enrichment (6-mer frequency, TF over GST control); in that of GTACAA, 1.09 fold enrichment (6-mer frequency, TF over GST control); in that of TGCACC, 1.13 fold enrichment (6-mer frequency, TF over GST control).
The same measure for CCCCCG: 1.04 fold enrichment (6-mer frequency, TF over GST control); for CGACAC: 1.16 fold enrichment (6-mer frequency, TF over GST control); for CTGTCC: 1.4 fold enrichment (6-mer frequency, TF over GST control).
The same measure for GCACCC: 1.15 fold enrichment (6-mer frequency, TF over GST control); for GACATC: 1.33 fold enrichment (6-mer frequency, TF over GST control); for CACATA: 1.05 fold enrichment (6-mer frequency, TF over GST control).
For the sequence CGTACC, the binding signal is 1.26 fold enrichment (6-mer frequency, TF over GST control).
Take GCTTGG: the binding signal is 1.22 fold enrichment (6-mer frequency, TF over GST control).
The same measure for ACACAC: 1.17 fold enrichment (6-mer frequency, TF over GST control).
In the case of TGCGAC it was 1.18 fold enrichment (6-mer frequency, TF over GST control); in that of CCGTCA, 1.22 fold enrichment (6-mer frequency, TF over GST control).

(Values after article PMC7862700, “An all-to-all approach to the identification of sequence-specific readers for epigenetic DNA modifications on cytosine”.)
